Measured values published in PubChem BioAssay AID1159580 (chemical genetic matrix, 2015).
The whole screen tested about 5,500 compounds, of which about 2,000 (36%) were called active. About 18% were inconclusive and are not listed. The list shows a part of the results. Values without a mark were called inactive. Cut-off read from the data, not from the text of the source: active = normalized growth mostly below about 0.91 (no sharp cut-off); inconclusive = no clear call, values can overlap the other calls; inactive = mostly above about 0.92.

Assay: chemical genetic growth profiling, strain panel (AID 1159580);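 note: tested at 20 µM; growth read once vehicle control cultures reached saturation at 30 °C; 1 = growth at the plate median or of vehicle wells; lower values mean less growth of the strain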
Settings: growth OD

## Cc1cc(NC(=O)C2=C(O)c3ccccc3S(=O)(=O)N2C)no1
S. cerevisiae deletion strains, locus YJR066W, strain TOR1, stronger effect = lower value
  normalized growth: 0.893
S. cerevisiae deletion strains, locus YKL009W, strain mrt4, stronger effect = lower value
  normalized growth: 0.928
S. cerevisiae deletion strains, locus YKL068W, stronger effect = lower value
  normalized growth: 0.924 (active)
S. cerevisiae deletion strains, locus YKL085W, strain MDH1 (second series), stronger effect = lower value
  normalized growth: 0.906 (active)
S. cerevisiae deletion strains, locus YKL085W, strain MDH1, stronger effect = lower value
  normalized growth: 0.906 (active)
S. cerevisiae deletion strains, locus YKL160W, strain elf1, stronger effect = lower value
  normalized growth: 0.996
S. cerevisiae deletion strains, locus YKL190W, strain CNB1, stronger effect = lower value
  normalized growth: 0.976
S. cerevisiae deletion strains, locus YKR001C, strain vps1, stronger effect = lower value
  normalized growth: 0.973
S. cerevisiae deletion strains, locus YKR026C, strain gcn3, stronger effect = lower value
  normalized growth: 0.956
S. cerevisiae deletion strains, locus YKR091W, strain srl3, stronger effect = lower value
  normalized growth: 0.95
S. cerevisiae deletion strains, locus YLL001W, strain dnm1, stronger effect = lower value
  normalized growth: 0.992
S. cerevisiae deletion strains, locus YLL026W, stronger effect = lower value
  normalized growth: 0.968
S. cerevisiae deletion strains, locus YLL041C, strain sdh2, stronger effect = lower value
  normalized growth: 0.96
S. cerevisiae deletion strains, locus YLR027C, strain aat2, stronger effect = lower value
  normalized growth: 0.975
S. cerevisiae deletion strains, locus YLR039C, strain RIC1, stronger effect = lower value
  normalized growth: 0.96
S. cerevisiae deletion strains, locus YLR058C, strain SHM2, stronger effect = lower value
  normalized growth: 0.984
S. cerevisiae deletion strains, locus YLR102C, strain apc9, stronger effect = lower value
  normalized growth: 0.95
S. cerevisiae deletion strains, locus YLR113W, strain HOG1, stronger effect = lower value
  normalized growth: 0.929
S. cerevisiae deletion strains, locus YLR221C, strain rsa3, stronger effect = lower value
  normalized growth: 0.968
S. cerevisiae deletion strains, locus YLR258W, strain gsy2, stronger effect = lower value
  normalized growth: 0.971
S. cerevisiae deletion strains, locus YLR262C, strain YPT6 (second series), stronger effect = lower value
  normalized growth: 0.999
S. cerevisiae deletion strains, locus YLR262C, strain YPT6, stronger effect = lower value
  normalized growth: 0.977
S. cerevisiae deletion strains, locus YLR268W, strain sec22, stronger effect = lower value
  normalized growth: 0.969
S. cerevisiae deletion strains, locus YLR320W, strain mms22, stronger effect = lower value
  normalized growth: 0.955
S. cerevisiae deletion strains, locus YLR330W, strain CHS5, stronger effect = lower value
  normalized growth: 0.962
S. cerevisiae deletion strains, locus YLR342W, strain FKS1 (second series), stronger effect = lower value
  normalized growth: 1.01
S. cerevisiae deletion strains, locus YLR342W, strain FKS1, stronger effect = lower value
  normalized growth: 0.975
S. cerevisiae deletion strains, locus YLR357W, strain rsc2, stronger effect = lower value
  normalized growth: 0.994
S. cerevisiae deletion strains, locus YLR370C, strain arc18, stronger effect = lower value
  normalized growth: 0.98
S. cerevisiae deletion strains, locus YLR371W, strain rom2, stronger effect = lower value
  normalized growth: 0.967
S. cerevisiae deletion strains, locus YLR384C, strain iki3, stronger effect = lower value
  normalized growth: 0.954
S. cerevisiae deletion strains, locus YLR418C, strain cdc73, stronger effect = lower value
  normalized growth: 0.951
S. cerevisiae deletion strains, locus YML016C, strain PPZ1, stronger effect = lower value
  normalized growth: 0.987
S. cerevisiae deletion strains, locus YML032C, strain rad52, stronger effect = lower value
  normalized growth: 0.985
S. cerevisiae deletion strains, locus YML120C, strain ndi1, stronger effect = lower value
  normalized growth: 0.947
S. cerevisiae deletion strains, locus YML124C, strain tub3, stronger effect = lower value
  normalized growth: 0.954
S. cerevisiae deletion strains, locus YMR058W, strain fet3, stronger effect = lower value
  normalized growth: 0.976
S. cerevisiae deletion strains, locus YMR078C, strain ctf18, stronger effect = lower value
  normalized growth: 0.924
S. cerevisiae deletion strains, locus YMR125W, strain sto1, stronger effect = lower value
  normalized growth: 0.955
S. cerevisiae deletion strains, locus YMR129W, stronger effect = lower value
  normalized growth: 0.956
S. cerevisiae deletion strains, locus YMR205C, strain PFK2, stronger effect = lower value
  normalized growth: 0.989
S. cerevisiae deletion strains, locus YMR223W, strain ubp8, stronger effect = lower value
  normalized growth: 0.944
S. cerevisiae deletion strains, locus YMR231W, strain pep5, stronger effect = lower value
  normalized growth: 0.967
S. cerevisiae deletion strains, locus YMR307W, strain GAS1, stronger effect = lower value
  normalized growth: 0.961
S. cerevisiae deletion strains, locus YNL067W, strain RPL9B, stronger effect = lower value
  normalized growth: 1.01
S. cerevisiae deletion strains, locus YNL071W, strain lat1, stronger effect = lower value
  normalized growth: 0.976
S. cerevisiae deletion strains, locus YNL183C, strain NPR1, stronger effect = lower value
  normalized growth: 0.879
S. cerevisiae deletion strains, locus YNL209W, strain ssb2, stronger effect = lower value
  normalized growth: 0.96
S. cerevisiae deletion strains, locus YNL233W, strain BNI4, stronger effect = lower value
  normalized growth: 1.04
S. cerevisiae deletion strains, locus YNL248C, strain rpa49, stronger effect = lower value
  normalized growth: 0.973
S. cerevisiae deletion strains, locus YNL250W, strain rad50, stronger effect = lower value
  normalized growth: 0.908
S. cerevisiae deletion strains, locus YNL271C, strain bni1, stronger effect = lower value
  normalized growth: 0.923
S. cerevisiae deletion strains, locus YNL298W, strain CLA4, stronger effect = lower value
  normalized growth: 0.923
S. cerevisiae deletion strains, locus YNL307C, strain MCK1, stronger effect = lower value
  normalized growth: 0.947
S. cerevisiae deletion strains, locus YNL322C, strain KRE1 (second series), stronger effect = lower value
  normalized growth: 0.953
S. cerevisiae deletion strains, locus YNL322C, strain KRE1, stronger effect = lower value
  normalized growth: 0.978
S. cerevisiae deletion strains, locus YNR049C, strain mso1, stronger effect = lower value
  normalized growth: 0.967
S. cerevisiae deletion strains, locus YNR052C, strain pop2, stronger effect = lower value
  normalized growth: 0.955
S. cerevisiae deletion strains, locus YOL006C, strain TOP1, stronger effect = lower value
  normalized growth: 1.03
S. cerevisiae deletion strains, locus YOL012C, strain htz1
  normalized growth: 1.14
S. cerevisiae deletion strains, locus YOL147C, strain pex11, stronger effect = lower value
  normalized growth: 0.942
S. cerevisiae deletion strains, locus YOR001W, strain rrp6, stronger effect = lower value
  normalized growth: 0.997
S. cerevisiae deletion strains, locus YOR061W, strain CKA2, stronger effect = lower value
  normalized growth: 0.992
S. cerevisiae deletion strains, locus YOR069W, strain VPS5, stronger effect = lower value
  normalized growth: 0.972
S. cerevisiae deletion strains, locus YOR070C, strain gyp1, stronger effect = lower value
  normalized growth: 0.971
S. cerevisiae deletion strains, locus YOR080W, strain dia2, stronger effect = lower value
  normalized growth: 0.974
S. cerevisiae deletion strains, locus YOR083W, strain WHI5, stronger effect = lower value
  normalized growth: 0.964
S. cerevisiae deletion strains, locus YOR106W, strain vam3, stronger effect = lower value
  normalized growth: 0.996
S. cerevisiae deletion strains, locus YOR136W, strain idh2, stronger effect = lower value
  normalized growth: 0.978
S. cerevisiae deletion strains, locus YOR144C, strain elg1, stronger effect = lower value
  normalized growth: 0.956
S. cerevisiae deletion strains, locus YOR184W, strain ser1, stronger effect = lower value
  normalized growth: 0.945
S. cerevisiae deletion strains, locus YOR231W, strain MKK1, stronger effect = lower value
  normalized growth: 0.993
S. cerevisiae deletion strains, locus YOR265W, strain rbl2, stronger effect = lower value
  normalized growth: 0.966
S. cerevisiae deletion strains, locus YOR270C, strain vph1, stronger effect = lower value
  normalized growth: 0.969
S. cerevisiae deletion strains, locus YOR290C, strain snf2, stronger effect = lower value
  normalized growth: 0.977
S. cerevisiae deletion strains, locus YOR316C, strain cot1, stronger effect = lower value
  normalized growth: 0.94
S. cerevisiae deletion strains, locus YPL051W, strain arl3, stronger effect = lower value
  normalized growth: 0.989
S. cerevisiae deletion strains, locus YPL078C, strain atp4, stronger effect = lower value
  normalized growth: 0.981
S. cerevisiae deletion strains, locus YPL106C, strain sse1, stronger effect = lower value
  normalized growth: 0.954
S. cerevisiae deletion strains, locus YPL240C, strain hsp82, stronger effect = lower value
  normalized growth: 0.973
S. cerevisiae deletion strains, locus YPL256C, strain CLN2, stronger effect = lower value
  normalized growth: 0.905
S. cerevisiae deletion strains, locus YPR119W, strain clb2, stronger effect = lower value
  normalized growth: 0.945
S. cerevisiae deletion strains, locus YPR141C, strain kar3, stronger effect = lower value
  normalized growth: 0.919
S. cerevisiae deletion strains, locus YPR163C, strain tif3, stronger effect = lower value
  normalized growth: 0.931
S. cerevisiae deletion strains, locus YPR167C, strain met16, stronger effect = lower value
  normalized growth: 0.943
S. cerevisiae deletion strains, strain wtn01, stronger effect = lower value
  normalized growth: 0.961
S. cerevisiae strains, strain wild type, stronger effect = lower value
  normalized growth: 0.983
